Shown are actives, neighbours in structure and some others; about 2.4% of the full set was active somewhere.
ASK1 primary = human ASK1 kinase inhibition, primary screen; inhibition, % at 7.44 µM; AlphaScreen MKK6 phosphorylation by ASK1, luminescence; 0.99% of 22,000 active; in the data active means inhibition above about 35%
ULK1 primary = inhibitors of human ULK1 kinase | O75385 | AlphaScreen Atg13 phosphorylation by ULK1, luminescence | inhibition, % at 5.96 µM | 1.9% of 30,000 active; in the data active means inhibition above about 43%
Target sequence (O75385 whole entry, looked up): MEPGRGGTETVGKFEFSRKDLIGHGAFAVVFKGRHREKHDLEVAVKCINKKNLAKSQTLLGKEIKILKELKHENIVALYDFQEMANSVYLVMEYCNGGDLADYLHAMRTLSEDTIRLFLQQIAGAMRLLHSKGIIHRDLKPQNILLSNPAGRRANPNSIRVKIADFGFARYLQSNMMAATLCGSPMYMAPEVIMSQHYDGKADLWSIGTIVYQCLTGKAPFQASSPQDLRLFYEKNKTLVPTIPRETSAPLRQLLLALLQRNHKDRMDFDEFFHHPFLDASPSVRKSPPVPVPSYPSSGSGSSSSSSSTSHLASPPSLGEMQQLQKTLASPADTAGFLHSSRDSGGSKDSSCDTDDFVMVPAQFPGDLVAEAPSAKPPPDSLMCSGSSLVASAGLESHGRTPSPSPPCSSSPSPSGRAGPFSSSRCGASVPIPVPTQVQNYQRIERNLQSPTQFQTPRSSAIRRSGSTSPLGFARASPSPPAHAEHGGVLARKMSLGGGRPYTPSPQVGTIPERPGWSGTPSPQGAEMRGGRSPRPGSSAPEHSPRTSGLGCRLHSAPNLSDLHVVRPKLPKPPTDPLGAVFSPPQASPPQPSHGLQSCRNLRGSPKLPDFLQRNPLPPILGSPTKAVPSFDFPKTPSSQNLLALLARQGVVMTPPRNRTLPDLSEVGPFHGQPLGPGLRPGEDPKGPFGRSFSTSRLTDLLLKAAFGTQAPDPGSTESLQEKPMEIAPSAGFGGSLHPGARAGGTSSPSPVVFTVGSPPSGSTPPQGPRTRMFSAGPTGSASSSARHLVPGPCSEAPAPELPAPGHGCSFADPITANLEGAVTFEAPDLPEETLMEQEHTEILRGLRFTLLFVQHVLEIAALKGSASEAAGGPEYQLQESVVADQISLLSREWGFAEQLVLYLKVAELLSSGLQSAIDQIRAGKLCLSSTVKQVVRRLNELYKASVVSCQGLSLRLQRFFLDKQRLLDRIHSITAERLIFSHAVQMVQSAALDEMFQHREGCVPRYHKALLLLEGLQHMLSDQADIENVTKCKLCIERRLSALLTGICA
TruHits interf = AlphaScreen optical interference dose response, ASK1 counter-screen; shares compounds with ASK1 primary; AlphaScreen TruHits beads, signal interference counterscreen; IC50, µM; 20% of 220 active;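 active means IC50 of 10 µM or lower in the counterscreen; inactive means IC50 above 10 µM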;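 further: loss of AlphaScreen light from TruHits beads alone with no ASK1 enzyme present; potency of signal reduction so a low IC50 flags an assay artifact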
A number is an active result; 0 = inactive; - = no result given; ! = a repeat was not active.

SMILES | ASK1 primary | ULK1 primary | TruHits interf
Nc1cc(C2=C3C=CN=C3C(=O)NCC2)c(O)[nH]1 | 38.3 | 71.3 | 0
CC(C)n1cnc2c(Nc3ccc4c(c3)OCO4)nc(NC3CCC(O)CC3)nc21 (configuration not stated) | 0 | 0 | -
COc1ccc(CCNc2ncnc3c2nc(Nc2ccc(N4CCOCC4)cc2)n3C(C)C)cc1 | 0 | 0 | -
COC(CNc1cc(-c2ccc(F)cc2)nc(-c2cccnc2)n1)OC | - | 0 | -
Cc1cc(Nc2ccccc2)nc(N2CCN(Cc3ccc4c(c3)OCO4)CC2)n1 | 0 | 0 | -
c1ccc(CN2CCC(Nc3nc(N4CCOCC4)nc4nc[nH]c34)CC2)cc1 | 0 | 0 | -
O=C(Nc1ccc(N2CCOCC2)cc1)c1cncc(-c2ccc(N3CCOCC3)nc2)c1 | 0 | 0 | -
CCCNc1ccnc(N2CCN(c3ccccn3)CC2)n1 | 0 | 0 | -
Cc1cnc(N2CCOCC2)nc1Nc1ccc(Oc2ccccc2)cc1 | 0 | 0 | -
c1ccc(CNc2ncnc3nc(N4CCC(N5CCOCC5)CC4)[nH]c23)cc1 | 0 | 0 | -
COc1ccc(-c2nc3ncnc(Nc4cc(OC)c(OC)c(OC)c4)c3[nH]2)cn1 | 45 | 0 | 0
COc1cc(C2NC(=O)NC(C)=C2C(=O)OCCOC(C)C)cc(Br)c1O (configuration not stated) | - | 0 | -
O=C(Nc1ccccc1)O[C@@H]1C[C@H](C(=O)Nc2ccc3[nH]ncc3c2)N(C(=O)Nc2ccccc2)C1 | 0 | 0 | -
c1cnc2ccc(Nc3nc(Nc4ccc(N5CCOCC5)cc4)c4[nH]cnc4n3)cc2c1 | 41.0 | 0 | 0
O=C(NCCCN1CCCC1=O)c1ccnc(-c2ccc(N3CCOCC3)nc2)c1 | 0 | 0 | -
NC(=O)c1ccccc1Nc1cc(NC(=O)Cc2ccc3c(c2)OCO3)ncc1C(F)(F)F | 0 | 0 | -
O=C(Nc1ccc(N2CCOCC2)cc1)c1cnc(NCCN2CCOCC2)s1 | 0 | 0 | -
CCN(CC)c1nc(Nc2ccccc2)nc(N2CCN(Cc3ccc4c(c3)OCO4)CC2)n1 | 0 | 0 | -
O=C(NCCCN1CCCC1=O)c1cccc(N2CCN(c3ccccn3)CC2)n1 | 0 | 0 | -
Cc1nc(C)n(-c2ccc(Nc3nccc(-c4cc(F)cc(-c5ncco5)c4)n3)cc2)n1 | 38 | 0 | 0
FC(F)(F)c1cccc(CNc2nc(Nc3ccc(N4CCOCC4)cc3)nc3nc[nH]c23)c1 | 45! | 0 | 0
Oc1ccc(CCNc2ncnc3nc(N4CCN(Cc5ccc6c(c5)OCO6)CC4)[nH]c23)cc1 | 41 | 0 | 0
O=C1Cc2cc(NC(=O)c3ccc(Br)cc3)ccc2N1 | - | 0 | -
COc1ccc(CCNc2nc(Nc3cccc(N(C)C)c3)nc3c2ncn3C(C)C)cc1 | 37.1 | 0 | 0
c1cc(Nc2ccc(N3CCOCC3)cc2)cc(Nc2ccc(N3CCOCC3)cc2)n1 | 0 | 0 | -
SMILES | ASK1 primary | ULK1 primary | TruHits interf
FC(F)(F)c1cccc(CNc2nc(-c3ccccc3)nc3c2ncn3-c2ccccc2)c1 | 0 | 0 | -
Cn1cc(-c2cccc3cnc(NC4CCN(C(=O)N5CCCC5)C4)nc23)cn1 (configuration not stated) | 0 | 0 | -
COc1ccc(-c2nc(C)cc(Nc3ccc(N4CCOCC4)cc3)n2)cc1 | 50 | 0 | 0
c1cn(-c2ccc(Nc3cc(Nc4ccc(N5CCOCC5)cc4)ncn3)cc2)cn1 | 0 | 0 | -
Cc1ccc(-c2ncn(-c3ccc(Nc4nccc(-c5ccc(N)nc5)n4)cc3)n2)cn1 | 0 | 0 | -
O=C(NC1CC1)c1ccc(-c2ccc(C(=O)NCCCN3CCCC3=O)s2)cc1 | 0 | 0 | -
c1ccc(OCCNc2nc(Nc3nccc4ccccc34)nc3c2ncn3-c2ccsc2)cc1 | 0 | 0 | -
Cc1cc(Nc2ccc3c(c2)OCO3)nc(Nc2ccc(N3CCOCC3)cc2)n1 | 73 | 0 | 0
Cc1n[nH]c(C)c1-c1ccc2cnc(Nc3ccc(-n4cnc(N5CCOCC5)n4)cc3)nc2c1 | 0 | 0 | -
COc1cc2nc(Nc3nccc4ccccc34)nc(Nc3ccc(NC(C)=O)cc3)c2cc1OC | 69 | 0 | 0
COc1cc(Nc2nc(-c3c(C)noc3C)nc3c2ncn3-c2ccsc2)cc(OC)c1OC | 0 | 0 | -
CC(C)n1cnc2c(Nc3ccc4c(c3)OCO4)nc(Nc3ccc(N4CCOCC4)cc3)nc21 | 36 | 0 | 0
CC(C)N(CCNc1nc(N2CCN(Cc3ccc4c(c3)OCO4)CC2)nc2c1ncn2CCN1CCCC1=O)C(C)C | 0 | 0 | -
CC(C)N(C(=O)Cc1csc(NC(=O)Nc2ccc(Cl)cc2)n1)C(C)C | - | 0 | -
CCC(NC(C)C)C(O)c1ccc(O)c(O)c1 (configuration not stated) | - | 0 | -
O=C1CCCN1CCn1cnc2c(NCCO)nc(Nc3ccc(N4CCOCC4)cc3)nc21 | 0 | 0 | -
CC(C)N(CCNc1ncnc2c1nc(-c1ccc(N3CCN(C)CC3)cc1)n2C(C)C)C(C)C | 0 | 0 | -
Fc1cc(-c2ccnc(Nc3ccc(N4CCOCC4)cc3)n2)cc(N2CCN(C3CC3)CC2)c1 | 39.7 | 56.0 | 0
